Laboratory results taken from PubChem BioAssay AID1851 (National Center for Advancing Translational Sciences (NCATS), 2009).
About 2,600 (16%) of roughly 16,000 compounds were called active. Inconclusive results (about 20%) are left out. A selection follows. Values without a mark were called inactive. The call rests on the fitted dose curve; in most records, active means well fitted curve in the direction sought with a large enough effect; inconclusive means small, poorly fitted or top-dose-only effect, or effect the other way; inactive means no such curve, though single readings can be large or run the other way.

Molecular target: Cytochrome P450 2D6 (Homo sapiens) (UniProt P10635)
Sequence (P10635 whole entry, looked up): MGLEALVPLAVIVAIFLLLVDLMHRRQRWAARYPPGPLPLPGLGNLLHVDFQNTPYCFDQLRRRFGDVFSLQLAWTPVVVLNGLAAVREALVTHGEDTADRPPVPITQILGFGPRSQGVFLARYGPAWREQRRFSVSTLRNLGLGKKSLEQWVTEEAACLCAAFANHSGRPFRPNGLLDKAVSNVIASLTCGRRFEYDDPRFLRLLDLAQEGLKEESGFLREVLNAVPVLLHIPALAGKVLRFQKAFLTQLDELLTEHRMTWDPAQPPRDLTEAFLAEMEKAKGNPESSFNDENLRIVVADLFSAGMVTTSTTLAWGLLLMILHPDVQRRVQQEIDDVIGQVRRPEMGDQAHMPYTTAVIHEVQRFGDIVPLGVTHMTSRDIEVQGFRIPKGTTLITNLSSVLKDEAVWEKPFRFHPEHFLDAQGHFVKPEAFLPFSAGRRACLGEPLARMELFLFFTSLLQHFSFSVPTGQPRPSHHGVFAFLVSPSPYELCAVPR
Test: Cytochrome panel assay with activity outcomes
Conditions: recombinant CYP, pro-luciferin dealkylation, luminescence, p450-cyp2d6; series mostly up to 57.1 µM; activity, negative = inhibition: at the top concentration
On the % scale 0 is the no-effect control and ±100 the full control effect.

| SMILES | activity, negative = inhibition | AC50 |
| --- | --- | --- |
| O=[N+]([O-])c1cc(F)c(N2CCOCC2)cc1N1CCCCC1 | – | 10 µM (active) |
| C#CCCCO/N=C1/C[C@@H](O)[C@@H](O)[C@@H]2[C@@H]3C(=O)N(Cc4ccccc4)C(=O)[C@H]3CC[C@@H]12 | 19.7% [at 11.4 µM] | – |
| COC(=O)N1CCC2(CC1)CN(c1ccc(-c3ccccc3)cc1)C2 | -10.2% | – |
| CSc1nc2nc3c(c(=O)n2[nH]1)CN(Cc1ccccc1)CC3 | -6.12% | – |
| CN(C)C(=O)c1ccc(-c2ccc3ncnc(Nc4ccc(F)cc4)c3c2)cc1 | – | 10 µM (active) |
| O=C(N/N=C/c1ccc(Cl)cc1Cl)Nc1ccccc1 | 11% | – |
| COCC(=O)O[C@]1(CCN(C)CCCc2nc3ccccc3[nH]2)CCc2cc(F)ccc2[C@@H]1C(C)C | – | 0.316 µM (active) |
| CCN(CC)CCOC(=O)c1cc(Cl)c(N)cc1OC | – | 15.8 µM (active) |
| Cc1cc(C)c(C(N)=O)c(NC(=O)Nc2ccccc2)n1 | -1.35% | – |
| COc1ccc(-c2nc3cnc(Nc4cccc(OC)c4)nc3n(Cc3cccs3)c2=O)cc1 | 4.57% | – |
| Nc1ccc(-c2nc3c(Cl)c(N)ccc3[nH]2)cc1 | -29.2% | – |
| COc1ccc(N(C)S(=O)(=O)c2ccc3c(c2)CCC(=O)N3)cc1 | -12.3% | – |
| O=C(Nc1ccc(-n2nncc2-c2ccco2)cc1)c1ccc(F)cc1 | – | 1.12 µM (active) |
| COC(=O)c1[nH]c2cc(OC)ccc2c1NC(=O)CCN1CCSCC1 | -12.3% | – |
| Oc1ccc([C@@H]2CNCc3sccc32)cc1O | -12.1% | – |
| NCCc1nc(-c2nc(C(=O)O)cs2)cs1 | 16.3% [at 11.4 µM] | – |
| Cc1c(NC(=O)Nc2c(Cl)cccc2Cl)c(=O)n(-c2ccccc2)n1C | -4.06% [at 11.4 µM] | – |
| NC(=O)C(=O)O | 9.07% | – |
| CCOC(=O)C(CC)(CC)C(=O)/C=C/c1ccc(Br)cc1 | 6.41% | – |
| O=C(OCc1nc2ccccc2[nH]1)C12CC3CC(CC(C3)C1)C2 | – | 15.8 µM (active) |
| CCOC(=O)c1c(NC(=O)c2c(C)noc2C)sc2c1CCCCC2 | -6.35% | – |

| SMILES | activity, negative = inhibition | AC50 |
| --- | --- | --- |
| COC(=O)c1c(-c2ccc3ccccc3c2)csc1NC(=O)Cc1ccc(OC)c(OC)c1 | 9.92% | – |
| Cc1ccc(OCC(=O)Nc2ccc(S(=O)(=O)Nc3onc(C)c3C)cc2)cc1 | -9.39% | – |
| CC(C)C(=O)Nc1ccc(C(=O)NNC(=O)C(c2ccccc2)c2ccccc2)cc1 | -4.72% | – |
| O=C(O)c1cc(C(=O)O)nc(C(=O)O)c1 | 0.571% [at 11.4 µM] | – |
| COC(=O)CCSc1cc([N+](=O)[O-])cc2c1c(C1OCCS1)nn2-c1ccccc1 (configuration not stated) | – | 12.6 µM (active) |
| CCO[P@]1(=O)OC[C@@H]2O[C@H](n3cnc4c(N)ncnc43)[C@H](O)[C@@H]2O1 | 4.83% [at 11.4 µM] | – |
| O=C(CNC(=O)c1ccccn1)N/N=C/c1ccccc1 | 7.99% | – |
| Cn1c(=O)c2c(n(Cc3ccccc3)c1=O)NC(=O)C2CC(=O)NCc1cccc(Cl)c1 (configuration not stated) | -23.2% | – |
| Cc1ccc(-n2c(SCc3ccc([N+](=O)[O-])cc3)nc3ccccc3c2=O)cc1 | 11.1% | – |
| COc1ccc(NC(=O)Cn2cccc2)c(OC)c1 | -17.6% | – |
| Cc1ccc(C)c(NC(=O)c2ncn[nH]2)c1 | 8.78% | – |
| CCCCOc1ccc(C(=O)N/C(=C\c2cccc([N+](=O)[O-])c2)C(=O)OCCC)cc1 | 0.716% | – |
| COC(=O)C/C=C\[C@@H](C)[C@@H](/C=N\OC[C@@H]1O[C@H](c2ccccc2)C=C[C@@H]1Oc1ccc(OC)cc1)OC | -17.7% [at 11.4 µM] | – |
| O=C(O)C/C(=C\c1ccco1)C(=O)O | 1.84% [at 11.4 µM] | – |
| CN(C)c1ccnc(-c2ccccc2C(F)(F)F)n1 | 12.2% | – |
| COc1ccccc1-c1nccc(NC2CCNCC2)n1 | -3.43% | – |
| O=C(O)[C@H]1CCCC[C@@H]1C(=O)Nc1nc2ccccc2[nH]1 | -3.05% [at 11.4 µM] | – |
| COc1ccc(/C=N/NC(=O)c2cccc([N+](=O)[O-])c2)cc1OS(=O)(=O)c1ccc(C)cc1 | -3.23% | – |
| CC(C)c1cccc2cc3c(nc12)-c1cccc(=O)n1C3 | -18.8% | – |
| CN1CCN(CCCBr)CC1 | 3.38% [at 11.4 µM] | – |
| CCCNC(=O)OC[C@@H]1O[C@H](CCO/N=C(\C)CCN2CCCc3nc(C)c(C)cc32)C=C[C@@H]1Oc1ccc(OC)cc1 | -18.3% [at 11.4 µM] | – |

| SMILES | activity, negative = inhibition | AC50 |
| --- | --- | --- |
| O=C(NNC(=S)NCc1ccco1)c1ccc(Cl)s1 | -15.8% | – |
| Cc1c(Cl)cccc1NC(=O)CCC(=O)NNC(=O)c1ccco1 | 15.5% | – |
| O=C(NCC1CCCO1)C1CCC(=O)N1CCc1ccccc1 (configuration not stated) | -12.3% | – |
| Cc1cc(C)c(S(C)(=O)=O)c(Oc2ccc(F)cc2)n1 | -5.79% | – |
| CC(=O)NCCNc1ncnc2ccc(-c3ccccc3C(F)(F)F)cc12 | – | 20 µM (active) |
| O=S1(=O)CCN(c2ccccc2CC(c2c[nH]c3ccccc23)c2c[nH]c3ccccc23)CC1 | -18% [at 11.4 µM] | – |
| Nc1nc2c(c(=O)[nH]1)N(C=O)[C@H](CNc1ccc(C(=O)N[C@@H](CCC(=O)O)C(=O)O)cc1)CN2 | 2.81% [at 25.6 µM] | – |
| CN[C@@H](c1ccncc1)[C@@H](NC)c1ccncc1 | -10.1% [at 11.4 µM] | – |
| CC(C)(C)c1ccccc1OCCN1CCCC1 | – | 5.62 µM (active) |
| Cc1cc(Cc2cc(C)cc(C(C)(C)C)c2O)c(O)c(Cc2cc(C)cc(C(C)(C)C)c2O)c1 | -2.96% [at 11.4 µM] | – |
| CC(=O)/C(=N\N=C(N)N)c1ccccc1 | -4.42% [at 11.4 µM] | – |
| Cc1ccc(NC(=O)C2CC(=O)n3c(nc4ccccc43)N2)cc1 (configuration not stated) | 22.5% | – |
| O=C(N/N=C/c1ccc(Cl)cc1)Nc1ccccc1 | 2.13% | – |
| Cc1ccc2cn[nH]c2c1NC(=S)NC(=O)c1ccccc1 | -0.296% | – |
| Cc1cccc(C(=O)NC(=S)N2CCN(C)CC2)c1 | 0.609% | – |
| COc1cc(CNC(C)(C)CO)ccc1OCC(=O)Nc1ccc(Br)cc1 | – | 5.01 µM (active) |
| CCNc1ncc2nc(C)c(=O)n(C3CC3)c2n1 | -2.63% | – |
| COc1ccc2c(c1OC)C(=O)OC2Nc1ncccc1C (configuration not stated) | -10.4% | – |
| O=S(=O)(c1ccccc1)N1CCC2(CCN(c3ncccn3)CC2)CC1 | 1.44% | – |
| CS(=O)(=O)N1N=C(c2ccc(Br)cc2)CC1c1ccc2c(c1)OCO2 (configuration not stated) | – | 0.631 µM (active) |
